Source: PubChem
In the library only some 3.6% were active in any assay of this set; here they are far more common.
FBA Mtb inh: inhibitors of M. tuberculosis fructose-bisphosphate aldolase; purified M. tuberculosis FBA, fluorescence read-out; P9WQA3; 360,000 tested, 2.3% active; inhibition, % at 1 µM; in the data active = inhibition above about 27%;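 also: 0% = vehicle and 100% = reference inhibitor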
Target sequence (P9WQA3 whole entry, looked up): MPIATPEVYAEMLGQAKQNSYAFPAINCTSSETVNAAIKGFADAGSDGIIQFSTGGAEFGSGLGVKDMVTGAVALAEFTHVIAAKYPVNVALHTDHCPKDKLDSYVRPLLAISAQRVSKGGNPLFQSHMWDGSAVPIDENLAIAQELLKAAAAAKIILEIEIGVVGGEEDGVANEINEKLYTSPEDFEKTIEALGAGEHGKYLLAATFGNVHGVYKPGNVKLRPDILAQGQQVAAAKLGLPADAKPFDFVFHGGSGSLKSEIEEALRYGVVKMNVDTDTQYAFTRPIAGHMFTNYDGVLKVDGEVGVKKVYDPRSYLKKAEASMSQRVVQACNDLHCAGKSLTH
DUSP3 inh: blocks human VHR1 dual specificity phosphatase. P51452. recombinant VHR phosphatase, pNPP absorbance. inhibition, % at 13.3 µM. 290,000 tested, 0.52% active. AID 1654; in the data active = inhibition above about 50%
Target sequence (P51452 whole entry, looked up): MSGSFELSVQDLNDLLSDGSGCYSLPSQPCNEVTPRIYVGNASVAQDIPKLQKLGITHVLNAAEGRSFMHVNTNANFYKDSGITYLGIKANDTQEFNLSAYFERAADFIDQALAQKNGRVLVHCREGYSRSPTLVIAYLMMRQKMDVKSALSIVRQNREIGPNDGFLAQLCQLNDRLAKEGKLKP
Mtb hypoxia rep: reduces hypoxia-regulated biosensor signal in M. tuberculosis; 300,000 tested, 0.1% active; fluorescence inhibition, % (no concentration beside the values); M. tuberculosis hypoxia-regulated fluorescent reporter, fluorescence; in the data active = fluorescence inhibition mostly above about 23%, no sharp cut-off; inactive = mostly below about 17%
Mtb betalactam: beta-lactam sensitization of Mtb H37Rv; 330,000 tested, 0.27% active; M. tuberculosis H37Rv growth with meropenem, percent inhibition; inhibition, % at 25 µM; call rule not given here;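 also: growth measured after seven days incubation then overnight dye step; 0% = bacteria only wells and 100% = bacteria with antibiotic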
GDH-TPI counter: inhibits GDH-TPI coupling enzymes, artifact for Mtb FBA screen; GDH-TPI coupled enzyme counterscreen, NADH absorbance; inhibition, % at 4.8 µM; 360,000 tested, 1.2% active; AID 588335; in the data active = inhibition above about 30%;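 also: 0% = DMSO wells and 100% = wells lacking the enzyme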
* marks the source's active call; other numbers are inactive results; ? = inconclusive; / = not tested or not shown; + = active, no number.

SMILES	FBA Mtb inh	DUSP3 inh	Mtb hypoxia rep	Mtb betalactam	GDH-TPI counter
CC(C)CC(N)c1csc(Nc2ccc(C(=O)NCCCO)cn2)n1 (configuration not stated)	2	/	/	/	34*
COc1ccc(/C=N/NC(=O)c2ccccc2O)cc1CN1CCOCC1	5	13	/	6	40*
CC(C)C(=O)Nc1ccc(-c2nc3cccnc3o2)cc1	+	27	17	5	35*
O=C(CC12CC3CC(CC(C3)C1)C2)NN=Cc1ccc[nH]1	/	/	-4	/	/
O=C1NC(=S)S/C1=C\c1cccc([N+](=O)[O-])c1	-5	/	4	/	33*
C(=N\Nc1nc2ccccc2[nH]1)/c1ccc2ncccc2c1	2	20	/	-7	33*
ClCCN(CCCl)c1ccc(C=NNc2ncccn2)cc1	1	/	16	/	57*
CC1(C)CCC[C@@]2(C)C1CC[C@@]1(C)Oc3ccc(O)cc3CC21 (some centres not stated)	/	/	20	/	/
CCOC(=O)C1CCN(C(=O)c2cccc(N3C(=O)NC4CC3(C)Oc3ccc(C)cc34)c2)CC1 (configuration not stated)	-4	6	2	-4	-6
CC(=O)Nc1ccc(/C=N/NC(=S)NC(C)C)cc1	-2	10	/	-7	40*
Cc1cc(NS(=O)(=O)c2ccc(NC(=O)c3cnc4sccn4c3=O)cc2)nc(C)n1	2	7	7	-2	20
COc1cc2nc(N3CCN(c4cc(C)ccc4C)CC3)nc(N)c2cc1OC	6	2	-16	100	15
CN1C(=O)/C(=C/c2ccccc2F)Sc2ccc(C(=O)NCC3CCCO3)cc21 (configuration not stated)	11	-9	-1	98	14
CC(C)OC(=O)C(C)Nc1n[nH]c(=S)[nH]c1=O (configuration not stated)	6	5	9	/	9
CCS(=O)(=O)Nc1ccc(C2=NN(C(=O)c3ccco3)C(c3ccc(Cl)o3)C2)cc1 (configuration not stated)	5	/	4	3	50*
COc1cc(/C=C/c2ccc3c([N+](=O)[O-])cccc3n2)ccc1OCC(=O)O	-4	15	77*	99	39*
COc1cc(N2Cc3ccccc3C2)ccc1C=O	2	-24	5	5	34*
CC(C)(C)N1C(=O)C2C(c3ccc(Br)cc3)N3C(=O)N(c4cccc(Cl)c4)C(=O)[C@@]3(Cc3ccccc3)C2C1=O (some centres not stated)	/	/	4	/	/
Clc1ccc(C2C3CN(CC4CCCCC4)C(c4ccccc4)C34CC2(c2cccnc2)C4)cn1 (configuration not stated)	/	/	-3	/	/
CC1(C)CC(=O)CC(=NNC(=O)c2cccs2)C1	/	/	19	/	/
O=C(O)COc1ccccc1/C=N/NC(=O)c1cc(-c2ccc(F)cc2)nc2ccccc12	5	26	/	-2	51*
CC1(C)CC(=O)C=C(c2ccc3[nH]ccc3c2)C1	-2	/	1	15	34*
Nc1ccc2nc(-c3ccccc3)[nH]c2c1	+	5	6	-7	21
O=C(N/N=C\C=C\c1ccc2c(c1)OCO2)C1COc2ccccc2O1 (configuration not stated)	4	-15	/	6	40*
COc1ccc(/C=N/NC(=O)c2ccc[nH]2)cc1	-2	7	/	-5	32*
SMILES	FBA Mtb inh	DUSP3 inh	Mtb hypoxia rep	Mtb betalactam	GDH-TPI counter
CCc1ccccc1NC1=NCC(=O)N1C1CCCC1	-2	53*	-1	16	-7
O=C1CN(C(=O)COC(=O)c2ccco2)c2ccccc2N1	-2	/	-13	-6	-1
CSc1ccc(C(=O)C2CCCN(C)C2)cc1 (configuration not stated)	-2	53*	-1	5	-4
O=c1[nH]c(/C=C\c2ccc(O)c(O)c2)nc(O)c1[N+](=O)[O-]	-6	-1	/	1	30
CNC(=S)NN=C(C)c1ccc(OC)cc1O	4	/	/	/	39*
O=C(Nc1ccc(C(=O)O)cc1)/C(=C\c1ccc2c(c1)OCO2)NC(=O)c1ccccc1	4	40	3	-2	36*
N#C/C(=C/c1ccc(Br)o1)C(N)=O	0	9	/	1	45*
COc1ccccc1C(=O)NN=C(C)CC(=O)Nc1ccc2c(c1)OCCO2	/	/	1	/	/
CC(O)CCC(C)OC1OC(C)C(O)CC1O (configuration not stated)	/	/	16	/	/
O=C(c1ccc(F)cc1)c1cc2ccc(O)cc2oc1=O	-6	10	-4	1	10
CCOc1ccc(C(=O)Nc2nnc(S(=O)(=O)N(C)Cc3ccco3)s2)cc1	7	-15	/	3	39*
O=C(NN=Cc1ccco1)Nc1cccc(Cl)c1	/	/	4	/	/
O=C(c1ccccc1)c1ccc(N2CCCC2)cc1	3	30	6	39	13
COc1ccc2[nH]c(C(=O)N/N=C/c3ccc(OC)c(O)c3)cc2c1	0	7	/	-2	49*
CCOC(=O)c1sc(=S)n(-c2ccccc2)c1C	2	17	10	-18	34*
Cc1noc(/C=C/N(C)C)c1S(=O)(=O)N1CCC(C(=O)NC(C)(C)C)CC1	-3	-22	4	-9	41*
O=C(OCC#CCSc1nnc(-c2cccc3ccccc23)o1)c1cc2ccccc2o1	0	/	48*	32	-9
Cc1ccc(C)c(N)c1	-1	/	13	4	2
CC1CC(C)CN(C(=O)c2cc3ccccc3o2)C1 (configuration not stated)	-1	/	2	43	-2
Cn1cc(Br)c(C(=O)NN=Cc2cc3ccccc3nc2Cl)n1	/	/	-4	/	/
CCN(C(=O)COC(=O)c1cc2ccccc2cc1O)C1CCS(=O)(=O)C1 (configuration not stated)	-1	12	7	3	-7
Cc1oc2c(CN3CCCCC3)c(O)ccc2c(=O)c1-c1ccc(Cl)cc1	113*	-2	16	5	12
CC(NC(=O)c1cc2c(=O)n3ccccc3nc2n(CC2CCCO2)c1=N)c1ccccc1 (configuration not stated)	+	-4	-16	4	18
CCn1cc(/C=C(\NC(=O)c2ccccc2)C(=O)NCCCn2ccnc2)c2ccccc21	0	/	/	/	45*
COc1ccc(OC)c(S(=O)(=O)N(C)CC(=O)N2CCCCC2)c1	2	53*	0	-5	-8
SMILES	FBA Mtb inh	DUSP3 inh	Mtb hypoxia rep	Mtb betalactam	GDH-TPI counter
CC(=NNC(=O)C(=O)NN=C(C)c1cccc(O)c1)c1cccc(O)c1	/	/	6	/	/
NNc1nc(-c2ccccc2)cc(-c2ccccc2)n1	3	-4	3	1	14
Cc1ccc(C(COc2ccccc2O)=NO)cc1	/	/	14	/	/
O=C(/C(=C/c1ccc(Cl)cc1)c1nc2ccccc2[nH]1)c1cccs1	-1	6	/	?	32*
S=C(NC1CCCC1)N1CCN(C/C=C/c2ccccc2)CC1	3	10	9	-4	9
O=C(CCN1CCN(c2ccccc2)CC1)NN=Cc1ccc(O)c(O)c1O	/	/	-3	/	/
